SENP7 block – SENP7 protease inhibition. Q9BQF6. recombinant SENP7, Z-RLRGG-aminoluciferin luminescence, 40 min. inhibition, % at 5 µM. 1.5% of 330,000 active. AID 434973;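 active means inhibition above about 50% at the single test dose, limit read from the data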;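 further: plate controls were DMSO with enzyme for no effect and no enzyme buffer wells for full effect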
HSP90 refold inh – HSP90 refolding inhibition in rabbit reticulocyte lysate; inhibition, % at 5.6 µM; luciferase refolding luminescence, 3 h; 0.91% of 290,000 active; AID 1789;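 active means inhibition above the screen-wide mean plus 3 SD, computed separately per campaign, cut at about 16% in these data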;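 further: 0% = DMSO wells and 100% = 60 µM geldanamycin wells; inhibitors lower the luminescence because luciferase stays unfolded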
SENP8 block-1 – inhibitors of human SENP8 protease | Q96LD8 | recombinant SENP8, Nedd8 substrate fluorescence | inhibition, % at 20 µM | 0.64% of 360,000 active; in the data active means inhibition mostly above about 40%, no sharp cut-off; inactive means mostly below about 27%
Target sequence (Q96LD8 whole entry, looked up): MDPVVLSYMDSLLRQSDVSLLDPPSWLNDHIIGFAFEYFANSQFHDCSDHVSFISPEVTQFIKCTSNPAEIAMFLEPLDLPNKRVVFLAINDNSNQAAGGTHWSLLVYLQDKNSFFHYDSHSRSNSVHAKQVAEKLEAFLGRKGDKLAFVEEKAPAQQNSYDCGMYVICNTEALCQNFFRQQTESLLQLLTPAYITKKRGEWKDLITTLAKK
SENP8 block-2 – SENP8 protease inhibition; Q96LD8; purified SENP8, Z-RLRGG-aminoluciferin cleavage, luminescence; inhibition, % at 10 µM; 1.2% of 330,000 active; in the data active means inhibition above about 50%
SENP6 block – blocks the human protease SENP6. AID 2599. 1.8% of 330,000 active. inhibition, % at 10 µM. Recombinant SENP6 catalytic domain, aminoluciferin luminescence;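 active means inhibition above about 50% at the single tested dose, limit read from the data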;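 further: plate controls were DMSO wells with enzyme for no effect and DMSO wells lacking enzyme for full effect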
HSP90 inh confirm – HSP90 inhibition, confirmation assay; shares compounds with HSP90 refold inh; rabbit reticulocyte lysate, luciferase refolding luminescence, 3 h; inhibition, % at 5.9 µM; 64% of 2,300 active; AID 1846; in the data active means inhibition above about 18%;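 further: 0% = vehicle wells and 100% = reference inhibitor wells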
FLuc counter – firefly luciferase inhibition, HSP90 counter-screen; shares compounds with HSP90 refold inh; purified native firefly luciferase, luminescence; inhibition, % at 5.9 µM; 48% of 2,300 active;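 active means inhibition above the mean inhibition of all tested sample wells plus 3 SD, cut at about 10% in these data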;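 further: 0% = DMSO with luciferase and 100% = wells lacking luciferase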
SENP8 conf – human SENP8 inhibition, confirmed. shares compounds with SENP7 block. Recombinant SENP8, Z-RLRGG-aminoluciferin luminescence, 60 min. inhibition, % at 12.5 µM. 40% of 6,200 active. AID 488912;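 active means mean inhibition across replicates above about 50%, limit read from the data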
SENP6 conf – human SENP6 inhibition, confirmed; shares compounds with SENP7 block; recombinant SENP6, Z-RLRGG-aminoluciferin luminescence; inhibition, % at 12.5 µM; 58% of 6,200 active
SENP7 conf – confirmation of human SENP7 protease inhibitors; AID 488917; shares compounds with SENP7 block; 69% of 6,200 active; recombinant SENP7, Z-RLRGG-aminoluciferin luminescence, 40 min; inhibition, % at 12.5 µM
Casp3 SENP sel – inhibits human caspase-3 in SENP selectivity test; shares compounds with SENP7 block; purified caspase-3, Z-DEVD-aminoluciferin luminescence, 60 min; inhibition, % at 12.5 µM; 60% of 6,200 active; AID 488918;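 active means mean inhibition above about 50%, limit read from the data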;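 further: plate controls were enzyme with DMSO for no effect and wells without caspase-3 for full effect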
Target sequence (P42574 28-227 limits assumed): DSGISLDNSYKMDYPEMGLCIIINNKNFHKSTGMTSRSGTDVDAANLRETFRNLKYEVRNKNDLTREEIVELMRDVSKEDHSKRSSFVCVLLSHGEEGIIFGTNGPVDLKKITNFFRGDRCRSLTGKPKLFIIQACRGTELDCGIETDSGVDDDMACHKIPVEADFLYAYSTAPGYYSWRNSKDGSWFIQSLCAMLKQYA
Luc interf – counter-screen for SENP inhibitors: luminescence interference; shares compounds with SENP7 block; inhibition, % at 12.5 µM; AID 488919; 39% of 6,200 active; Pre-incubated SENP8/Z-RLRGG-aminoluciferin, luciferase luminescence interference;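 active means mean inhibition above about 50% when retested at one dose, limit read from the data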;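 further: plate controls were DMSO wells with completed reaction for no effect and substrate without enzyme for full effect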
The depositor's hits bear a star; . = not tested or not shown. Rows were chosen to be rich in hits. Some 2.7% of all compounds tested hit in one or more screens of this group.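 How the source made its calls, unless noted: active means mean inhibition above about 50% in the one-dose retest (limit read from the data); inactive means the rest.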

SMILES	SENP7 block	HSP90 refold inh	SENP8 block-1	SENP8 block-2	SENP6 block	HSP90 inh confirm	FLuc counter	SENP8 conf	SENP6 conf	SENP7 conf	Casp3 SENP sel	Luc interf
Cc1cc(C(=O)Nc2cccc(C(=O)O)c2)oc1C	98.1*	86.1*	18.9	92.4*	92.3*	91.8*	79.2*	94.7*	95.1*	99.6*	86.5*	93.6*
O=C(Nc1ccccc1)Nc1ccc(C(=O)N2CCCC2)cc1	97.1*	22.2*	11.6	93.6*	96.8*	42.8*	20.1*	96.5*	96.9*	101.7*	97.8*	74.0*
COc1ccc(-c2cc(C(=O)Nc3cccc(O)c3)no2)cc1	98.8*	30.7*	12.0	92.6*	97.4*	70.5*	53.6*	93.0*	94.0*	100.8*	95.3*	56.8*
Cc1ccc(CN2CCN(Cc3c(C)nn(C(C)C)c3C)CC2CCO)o1 (configuration not stated)	9.5	-1.1	3.5	2.1	8.1	.	.	.	.	.	.	.
Cc1c(Cc2ccc3c(c2)OCO3)sc(NC(=O)c2ccc3ccccc3c2)c1C(N)=O	1.8	-1.7	-435.0	11.7	10.7	.	.	.	.	.	.	.
NC(CO)C(O)c1ccc([N+](=O)[O-])cc1 (configuration not stated)	-5.8	0.5	5.3	-10.4	-6.5	.	.	.	.	.	.	.
O=C(Nc1nc2ccccc2[nH]1)c1ccccc1F	98.9*	84.2*	10.2	97.2*	96.3*	94.6*	88.0*	2.5	98.8*	102.4*	97.8*	97.2*
CCOc1ccccc1NS(=O)(=O)c1ccc2c(c1)NC(=O)CCS2	5.5	-2.9	7.1	-4.1	-10.3	.	.	.	.	.	.	.
CCSc1nnc(NC(=O)C2CCN(S(=O)(=O)c3ccccc3C(F)(F)F)CC2)s1	-1.2	0.7	1.5	-4.1	-10.0	.	.	.	.	.	.	.
COc1ccc(/C=N/Nc2nonc2N)c(OC)c1	7.5	2.6	-13.8	-2.5	4.1	.	.	.	.	.	.	.
C/C(CC(=O)Nc1ccccc1Cl)=N\NC(=O)C(=O)NCCO	3.1	1.8	3.7	-0.9	-3.8	.	.	.	.	.	.	.
Cc1ccc(-c2nc(N/N=C/c3ccncc3)c3ccccc3n2)cc1	88.9*	47.2*	-68.3	88.9*	88.2*	79.8*	56.3*	11.6	15.8	17.5	37.1	3.2
O=C(Nc1nccs1)c1sc2ccccc2c1Cl	70.7*	23.5*	-88.5	75.3*	87.7*	50.5*	44.7*	1.8	58.2*	90.9*	69.6*	6.9
Cc1ccc2nc(-c3ccc4c(c3)OCCO4)cn2c1	94.3*	92.8*	-426.3	87.0*	89.2*	94.5*	90.5*	93.3*	93.3*	101.0*	94.3*	92.9*
Cc1nc(Nc2ccc(C(=O)O)cc2)sc1-c1ccccc1	100.0*	34.2*	-400.2	95.9*	94.8*	83.9*	63.0*	71.8*	91.9*	67.1*	18.2	6.0
O=C(Nc1c(-c2ccccc2)[nH][nH]c1=O)c1ccc(-c2ccccc2)cc1	.	.	15.7	.	.	.	.	.	.	.	.	.
CCCC1=C(C(=O)OCC)C(c2ccco2)C(C#N)=C(N)O1 (configuration not stated)	2.1	1.2	-38.2	6.2	-14.2	.	.	.	.	.	.	.
O=c1c(C=NCc2cccnc2)c(C(F)(F)F)[nH]n1-c1nc2ccccc2s1	98.9*	41.7*	4.2	97.2*	97.2*	35.3*	11.4*	99.8*	100.8*	103.2*	99.1*	99.0*
COc1ccc(CC(=O)N/N=C(/C)CC(=O)N(C)c2ccccc2)cc1	-8.4	-1.9	3.0	-12.9	-5.8	.	.	.	.	.	.	.
C(=C\c1nc2ccccc2[nH]1)/c1ccccc1	100.0*	30.8*	-261.3	96.8*	94.5*	53.7*	48.2*	98.2*	99.3*	102.9*	97.7*	91.9*
CCN(CC)C(=N)N1c2ccccc2CCC1C (configuration not stated)	-6.5	-3.1	4.7	-4.3	7.3	.	.	.	.	.	.	.

Screening results as filed in PubChem.
